DUX4 txn inh: DUX4-mediated transcription inhibition | 37,000 tested, 0.8% active | 293T-iDUX4 ZSCAN4-Gaussia luciferase reporter, 24 h; hits give low values | activity change, negative = inhibition, % (concentration not given with the values);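 active = mean inhibition of at least 10% in the main channel, exceeding the control channel by a set limit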;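 also: 0% = median of neutral control wells and -100% = median of positive control wells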
* hit, by the source's call. The sample as a whole holds a higher share of hits than the screen did.

SMILES | DUX4 txn inh
N#C[C@H]1[C@@H](c2ccc(C3=CCCCC3)cc2)[C@H](CO)N1C(=O)Cc1ccncc1 | 2
C[C@H]1CN([C@@H](C)CO)S(=O)(=O)c2ccc(C3=CCCCC3)cc2O[C@H]1CN(C)C(=O)Cc1cccnc1 | 3
O=C(N[C@H]1C=C[C@H](CC(=O)N2CCCCC2)O[C@@H]1CO)c1ccc2c(c1)OCO2 | 6
COc1ccccc1C#Cc1ccc2c(c1)[C@@H]1[C@@H](CCN1C(=O)c1ccncc1)[C@@H](CO)N2 | -9
C[C@H](CO)N1C[C@H](C)[C@H](CN(C)Cc2ccc(C(=O)Nc3ccccc3N)cc2)OCc2cnnn2CCCC1=O | -16*
COc1ccccc1CNC(=O)C[C@H]1C[C@H]2c3cc(NC(=O)CN(C)C)ccc3O[C@H]2[C@H](CO)O1 | 2
OC[C@@H]1Nc2ccc(C#Cc3cccc(F)c3)cc2[C@H]2NCC[C@@H]12 | 7
COc1ccc(NC(=O)Nc2ccc3c(c2)C(=O)N([C@H](C)CO)C[C@H](C)[C@@H](CN(C)C(=O)NC2CCCCC2)OCCCC[C@H](C)O3)cc1 | 7
CCC(=O)N1C[C@H](O)COC[C@H]2O[C@H](CC(=O)N3CCCCC3)CC[C@@H]21 | 9
c1ncc(-c2ccc(C3[C@@H]4CN(Cc5ccc6c(c5)OCO6)C[C@H]3N4)cc2)cn1 (some centres undefined) | -4
O=C(c1cccc(F)c1)N1CC[C@@H]2[C@H]1c1cc(-c3ccccc3F)ccc1N[C@@H]2CO | 1
O=C(C[C@@H]1C[C@H]2c3cc(NC(=O)Cc4ccncc4)ccc3O[C@H]2[C@@H](CO)O1)NCc1cccc(F)c1 | 4
COc1ccc2c3c(n(C)c2c1)[C@H](CO)N(Cc1ccccc1F)CC31CN(CC2CC2)C1 | 2
O=S(=O)(c1ccccc1)N1CCCCN2[C@H](CO)[C@@H](c3ccc(C#CC4CCCC4)cc3)[C@@H]2C1 | 7
N#Cc1cccc(-c2ccc(C3[C@@H]4CN(Cc5cocn5)C[C@H]3N4)cc2)c1 (some centres undefined) | 5
CN1CCN(C(=O)c2cc3c(c(-c4cccc(-c5ccccc5F)c4)n2)[C@H](CCO)N([S@@](=O)C(C)(C)C)C3)CC1 | 4
C[C@@H]1CN([C@@H](C)CO)C(=O)c2ccccc2-c2ccccc2CO[C@@H]1CN(C)Cc1ccc(F)cc1 | 0
OC[C@@H]1[C@H](c2ccc(C#Cc3cccnc3)cc2)[C@H]2CN(Cc3ccccc3F)CCCCN12 | -57*
COc1cccc(CN2[C@@H](CO)[C@@H](c3ccccc3)C23CN(C(=O)C2CC2)C3)c1 | -2
C[C@H](CO)N1C[C@H](C)[C@@H](CN(C)Cc2ccc3c(c2)OCO3)OCc2ccccc2-c2ccccc2C1=O | 8
O=C(C[C@H]1CC[C@@H]2[C@H](COC[C@@H](O)CN2CC2CCCCC2)O1)NCc1ccc(Cl)cc1 | -5
Cc1cccc(NC(=O)Nc2ccc3c(c2)C(=O)N(C)[C@H]2CC[C@@H](CC(=O)NCc4ccccc4Cl)O[C@H]2CO3)c1 | 0
COc1ccc(C#Cc2ccc([C@@H]3[C@@H](CO)N4CCCCN(Cc5ccccc5F)C[C@H]34)cc2)cc1 | -19*
O=C(C[C@@H]1C[C@H]2c3cc(NC(=O)Nc4ccccc4F)ccc3O[C@H]2[C@H](CO)O1)NCc1cc(F)ccc1F | -52*
O=C(c1cccc(F)c1)N1CC[C@@H]2[C@H]1c1cc(-c3cccc(F)c3)ccc1N[C@@H]2CO | 2
SMILES | DUX4 txn inh
O=C(C[C@H]1CC[C@H]2[C@@H](COC[C@@H](O)CN2S(=O)(=O)c2ccccc2)O1)NCCN1CCCC1 | 16
CCCNC(=O)N1CC2(CN(Cc3ccc(F)cc3)C2)c2c([nH]c3cc(OC)ccc23)[C@@H]1CO | -37*
O=C(c1cccc(F)c1)N1CC[C@@H]2[C@H]1c1cc(C#Cc3ccc(F)cc3)ccc1N[C@@H]2CO | -14*
CCCC(=O)N1CCC2(CC1)CN(Cc1ccc(Cl)cc1)[C@H](CO)c1[nH]c3cc(OC)ccc3c12 | -63*
CN1C(=O)c2cc(NC(=O)c3cccc(F)c3)ccc2OC[C@@H]2O[C@H](CC(=O)NC3CCC3)CC[C@H]21 | 0
O=C(c1cnccn1)N1CC(=O)N2[C@H](CO)[C@H](c3ccc(C#CC4CC4)cc3)[C@H]2C1 | 9
CC(C)(O)C#Cc1ccc([C@H]2[C@@H](CO)N3CCCCN(C(=O)c4ccc(F)cc4)C[C@H]23)cc1 | -5
CN(C)CC(=O)N1[C@H](C#N)[C@@H](c2ccccc2-c2cccc(C(=O)N(C)C)c2)[C@H]1CO | 6
COc1ccc(C#Cc2ccc([C@H]3[C@H]4CN(Cc5ccccc5F)CCCCN4[C@H]3CO)cc2)cc1 | -21*
O=C(C[C@H]1C[C@@H]2c3cc(NC(=O)CC4CC4)ccc3O[C@@H]2[C@H](CO)O1)NCc1ccncc1 | -1
CC(C)CC#Cc1ccc([C@@H]2[C@H]3CN(S(=O)(=O)Cc4ccccc4)CCCCN3[C@H]2CO)cc1 | -2
O=C(Cc1ccncc1)N1CC[C@@H]2[C@@H](CO)Nc3ccc(-c4cccc(F)c4)cc3[C@@H]21 | -9
O=C(C[C@H]1CC[C@H]2[C@@H](COC[C@@H](O)CN2C(=O)c2ccncc2)O1)Nc1ccc(-c2ccccc2)cc1 | 10
CO[C@H]1CN(C)C(=O)c2ccc(NC(=O)C3CCC3)cc2OC[C@@H](C)N(Cc2ccncc2)C[C@@H]1C | -3
